# Results as given in PubChem BioAssay (Tox21).
# Values without a mark were called inactive. Records with an inconclusive call do not appear. Entries that show only a call come without a potency. The source made the active and inactive calls. Unless noted, the call rests on the fitted dose curve; in most records, active means well fitted curve in the direction sought with a large enough effect in the repeat runs; inconclusive means weak or mixed curves; inactive means no such curve, though single readings can be large; an effect the other way counts as inactive or inconclusive.
# How the values were obtained:
# [1] = A CellTox Green Cytotoxicity Assay to monitor cytotoxicity in HepG2 cells - 8 hour (AID 1224890); further: nearly all actives have a fitted effect of over 45% in size; further: potency means the concentration at half of the fitted maximal effect
# Summary of the method: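 Fluorescent DNA-binding dye, 600 HepG2 cells/well, 5 h preincubation then compound in DMSO; same plates read at 0–40 h, 37 C.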
# [2] = qHTS assay to identify small molecule antagonists of the estrogen receptor alpha (ER-alpha) signaling pathway using the BG1 cell line in the presence of 0.1 nM 17-beta-estradiol - cell viability counter screen (AID 1259241); further: nearly all actives have a fitted effect of over 40% in size; further: potency means the concentration at half of the fitted maximal effect
# Summary of the method: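 CellTiter-Fluor read (30 min, 37C) on ER-alpha/ERE-luc VM7Luc4E2 cells; 22 hr compound treatment; agonist 0.1 nM E2 final; same-well multiplex.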
# [3] = qHTS assay to identify small molecule antagonists of the androgen receptor (AR) signaling pathway using the MDA cell line in the presence of 0.5 nM R1881 - cell viability counter screen (AID 1259242); further: nearly all actives have a fitted effect of over 45% in size
# Summary of the method: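 Human breast carcinoma MDA-kb2 cells, cultured without CO2, receive compounds alongside 0.5 nM (final) R1881 agonist. After 16 hr at 37C, viability is taken as live-cell protease signal.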
# [4] = qHTS assay to identify small molecule HDAC inhibitors (AID 1259364); further: potency means the concentration at half of the fitted maximal effect;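 further: wild-type HCT-116 cells with endogenous class I/II HDAC activity; nearly all actives have a fitted effect of over 45% in size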; on activity change, negative = inhibition: top concentration of the series differs between compounds
# Summary of the method: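 After a 2 hr compound incubation (37C, 5% CO2), HCT-116 cells seeded at 1,500/well the day before received HDAC-Glo reagent; signal read as luminescence after 30 min at room temperature.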
# [5] = qHTS assay to identify small molecule agonists of the sonic hedgehog signaling (Shh) pathway - cell viability counter screen (AID 1259366); further: nearly all actives have a fitted effect of over 50% in size; further: potency means the concentration at half of the fitted maximal effect
# Summary of the method: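 Fluorescence from CellTiter-Fluor reports live cells in this counter screen. NIH/3T3-derived Gli1-Luc reporter cells receive test compounds for 24hr at 37C; reagent goes in at 23hr.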
# [6] = qHTS assay to identify small molecule antagonists of the sonic hedgehog signaling (Shh) pathway - cell viability counter screen (AID 1259367); further: nearly all actives have a fitted effect of over 55% in size; further: potency means the concentration at half of the fitted maximal effect
# Summary of the method: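 Viability was read by CellTiter-Fluor fluorescence in the same wells, reagent added 23 hr into compound treatment and incubated 1 hr at 37C. The 3T3 Gli1-Luc reporter cells (2,000/well) received conditioned medium after compound and ran 24 hr.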
# [7] = biological target: Estrogen receptor (Homo sapiens) (UniProt P03372); test: qHTS assay to identify small molecule antagonists of the estrogen receptor alpha (ER-alpha) signaling pathway using the BG1 cell line in the presence of 0.1 nM 17-beta-estradiol (AID 1259244); further: nearly all actives have a fitted effect of over 50% in size; further: potency means the concentration at half of the fitted maximal effect
# Summary of the method: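 Seeding of stripped-serum-adapted VM7Luc4E2 cells, 24 h attachment, compound transfer, then 0.1 nM final 17beta-estradiol; after 22 h incubation, ONE-Glo reagent and luminescence reading.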
# [8] = qHTS assay to identify small molecule phospholipidosis (PLD) inducers (AID 1259344; active means well fitted curve in the direction sought with a large enough effect; an effect the other way counts as inactive or inconclusive)
# Summary of the method: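 Phospholipid accumulation was scored by imaging: fixed, Hoechst-counterstained HepG2 cells stained with LipidTOX Red after 24 h compound exposure at 37 C. Read-outs were pit count and pit intensity per well or per cell, with amiodarone and DMSO controls.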
# [9] = qHTS assay to identify small molecule HDAC inhibitors - cell viability counter screen (AID 1259365); further: series mostly up to about 92 µM; nearly all actives have a fitted effect of over 50% in size
# Summary of the method: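 To flag cytotoxic hits, 1,500 wild-type HCT-116 cells per well, plated the day before, receive test compounds for 2hr at 37 C before CellTiter-Glo reagent and a luminescence read.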
# [10] = biological target: Androgen receptor (Homo sapiens) (UniProt P10275); test: qHTS assay to identify small molecule antagonists of the androgen receptor (AR) signaling pathway using the MDA cell line in the presence of 0.5 nM R1881 (AID 1259243); further: nearly all actives have a fitted effect of over 50% in size
# Summary of the method: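 Cells: MDA-kb2 (MMTV-luc). Stimulus: 0.5 nM R1881. Time: 16 hr, 37C, no CO2. Detection: ONE-Glo luminescence after 30 min at RT.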
# Sequence of Estrogen receptor (Homo sapiens) (P03372 whole entry, looked up): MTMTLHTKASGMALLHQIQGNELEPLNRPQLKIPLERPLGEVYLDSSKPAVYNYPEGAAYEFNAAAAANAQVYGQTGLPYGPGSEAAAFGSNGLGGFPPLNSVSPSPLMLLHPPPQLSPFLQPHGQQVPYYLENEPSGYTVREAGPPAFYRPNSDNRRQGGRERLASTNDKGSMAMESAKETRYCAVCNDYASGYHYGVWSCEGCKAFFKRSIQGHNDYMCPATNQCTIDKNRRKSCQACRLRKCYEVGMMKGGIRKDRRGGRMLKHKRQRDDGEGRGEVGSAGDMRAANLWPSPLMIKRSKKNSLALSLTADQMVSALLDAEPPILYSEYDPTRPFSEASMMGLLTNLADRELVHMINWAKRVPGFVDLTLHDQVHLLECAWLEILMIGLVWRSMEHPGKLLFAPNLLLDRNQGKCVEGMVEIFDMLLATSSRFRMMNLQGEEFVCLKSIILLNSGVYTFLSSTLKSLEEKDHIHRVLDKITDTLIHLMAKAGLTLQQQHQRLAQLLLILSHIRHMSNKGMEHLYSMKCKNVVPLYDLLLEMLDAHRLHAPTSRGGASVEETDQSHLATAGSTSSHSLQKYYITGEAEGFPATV
# Sequence of Androgen receptor (Homo sapiens) (P10275 whole entry, looked up): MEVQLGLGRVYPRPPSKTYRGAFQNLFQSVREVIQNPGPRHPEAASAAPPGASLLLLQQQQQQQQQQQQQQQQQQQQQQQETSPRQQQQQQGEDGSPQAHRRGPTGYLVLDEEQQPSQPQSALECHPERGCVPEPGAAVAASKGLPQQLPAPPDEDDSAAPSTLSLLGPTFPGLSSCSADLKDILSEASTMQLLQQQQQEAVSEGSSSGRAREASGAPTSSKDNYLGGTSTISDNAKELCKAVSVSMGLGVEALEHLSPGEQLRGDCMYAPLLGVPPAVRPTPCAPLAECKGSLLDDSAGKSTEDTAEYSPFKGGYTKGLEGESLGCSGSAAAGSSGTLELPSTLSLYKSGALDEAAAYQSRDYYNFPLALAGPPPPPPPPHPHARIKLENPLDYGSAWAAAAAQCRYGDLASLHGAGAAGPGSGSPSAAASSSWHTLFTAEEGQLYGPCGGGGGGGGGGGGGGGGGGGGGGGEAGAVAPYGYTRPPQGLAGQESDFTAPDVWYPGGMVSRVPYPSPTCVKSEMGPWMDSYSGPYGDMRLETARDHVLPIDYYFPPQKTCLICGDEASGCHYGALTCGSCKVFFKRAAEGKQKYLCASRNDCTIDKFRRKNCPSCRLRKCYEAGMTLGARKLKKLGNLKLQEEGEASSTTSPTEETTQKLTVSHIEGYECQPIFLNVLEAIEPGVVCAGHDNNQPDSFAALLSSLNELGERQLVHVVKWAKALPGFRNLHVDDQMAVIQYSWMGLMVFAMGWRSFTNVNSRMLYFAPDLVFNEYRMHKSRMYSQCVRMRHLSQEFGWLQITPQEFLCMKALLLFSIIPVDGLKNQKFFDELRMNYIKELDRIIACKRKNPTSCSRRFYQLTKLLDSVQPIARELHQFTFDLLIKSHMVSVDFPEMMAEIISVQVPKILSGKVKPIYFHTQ
smiles,measurement,setting,value
Cc1ccc([N+](=O)[O-])cc1Cl,Potency,[1],inactive
same,Potency,[2],inactive
same,outcome,[3],inactive
same,Potency,[4],inactive
same,Potency,[5],inactive
same,Potency,[6],inactive
CCNCCO,Potency,[1],inactive
same,Potency,[2],inactive
same,outcome,[3],inactive
same,Potency,[4],inactive
same,Potency,[5],inactive
same,Potency,[6],inactive
O=C(O)c1ccccc1Nc1cc(Cl)ccc1C(=O)O,cytotoxicity increase,[1],7.19% [at 15.8 µM]
same,"activity change, negative = cytotoxicity",[2],-25.8% [at 19 µM]
same,"activity change, negative = inhibition",[7],-11% [at 19 µM]
same,PLD induction,[8],-4.32% [at 7.66 µM]
same,"activity change, negative = inhibition",[4],-1.95% [at 19 µM]
same,"activity change, negative = cytotoxicity",[9],-5.17% [at 19 µM]
CO[Si](C)(C)OC,Potency,[1],inactive
same,Potency,[2],inactive
same,Potency,[7],inactive
same,Potency,[4],inactive
same,outcome,[9],inactive
same,Potency,[5],inactive
same,Potency,[6],inactive
CN1CCC[C@@H]1Cc1c[nH]c2ccc(CCS(=O)(=O)c3ccccc3)cc12,Potency,[1],inactive
same,Potency,[2],inactive
same,outcome,[3],inactive
same,Potency,[4],inactive
same,outcome,[9],inactive
same,Potency,[5],inactive
same,Potency,[6],inactive
Nc1ccc(Oc2ccc(N)c(N)c2)cc1,Potency,[1],inactive
same,Potency,[2],48.6 µM (active)
same,outcome,[3],inactive
same,Potency,[4],30.6 µM (active)
same,outcome,[9],inactive
same,Potency,[6],inactive
CCOC(=O)CS,Potency,[1],inactive
same,Potency,[2],inactive
same,outcome,[3],inactive
same,Potency,[4],25 µM (active)
same,Potency,[5],inactive
C/C(=N\O)[C@@H](C)NCC(C)(C)CN[C@H](C)/C(C)=N/O,Potency,[1],inactive
same,Potency,[2],inactive
same,outcome,[3],inactive
same,Potency,[4],inactive
same,outcome,[9],inactive
same,Potency,[5],inactive
same,Potency,[6],inactive
C[C@@H](N)C(=O)O,Potency,[1],inactive
same,Potency,[2],inactive
same,Potency,[10],inactive
same,outcome,[8],inactive
same,Potency,[4],inactive
same,outcome,[9],inactive
same,Potency,[5],inactive
same,Potency,[6],inactive
CC(C)C[C@H](NC(=O)OCC1c2ccccc2-c2ccccc21)C(=O)O,Potency,[1],inactive
same,Potency,[2],inactive
same,outcome,[3],inactive
same,Potency,[4],inactive
same,Potency,[5],inactive
same,Potency,[6],inactive
Cc1cc(S(=O)(=O)O)c(N)cc1Cl,Potency,[1],inactive
same,Potency,[2],inactive
same,Potency,[10],inactive
same,Potency,[7],inactive
same,Potency,[4],inactive
same,outcome,[9],inactive
same,Potency,[5],inactive
same,Potency,[6],inactive
CN(C)C(=O)NC1(c2ccccc2)CCN(CCC[C@]2(c3ccc(Cl)c(Cl)c3)CCCN(C(=O)c3ccccc3)C2)CC1,cytotoxicity increase,[1],9.35% [at 15.8 µM]
same,"activity change, negative = cytotoxicity",[2],3.34% [at 19 µM]
same,"viability change, negative = cytotoxic",[3],-6.41% [at 19 µM]
same,"activity change, negative = inhibition",[4],-4.11% [at 19 µM]
same,Potency,[5],13 µM (active)
CC(C)C1=CC2=CC[C@@H]3[C@](C)(CCC[C@@]3(C)C(=O)O)[C@H]2CC1,Potency,[1],inactive
same,Potency,[2],inactive
same,Potency,[7],inactive
same,outcome,[8],inactive
same,Potency,[4],inactive
same,outcome,[9],inactive
same,Potency,[5],inactive
same,Potency,[6],inactive
CCCCOc1cc(C(=O)NCCN(CC)CC)c2ccccc2n1,Potency,[1],inactive
same,Potency,[2],inactive
same,outcome,[3],inactive
same,Potency,[4],inactive
same,outcome,[9],inactive
same,Potency,[6],inactive
CCCCCCCCc1ccc(S(=O)(=O)O)cc1,Potency,[1],inactive
same,Potency,[2],inactive
same,outcome,[3],inactive
same,Potency,[4],inactive
same,outcome,[9],inactive
same,Potency,[5],inactive
same,Potency,[6],inactive
COc1cc(N)c(Cl)cc1C(=O)NC1CCN(Cc2ccccc2)CC1,Potency,[1],inactive
same,Potency,[2],inactive
same,Potency,[7],inactive
same,outcome,[8],inactive
same,Potency,[4],inactive
same,outcome,[9],inactive
same,Potency,[5],inactive
CCCCCCCCCC#N,Potency,[1],inactive
same,Potency,[2],inactive
same,outcome,[3],inactive
same,Potency,[4],inactive
same,outcome,[9],inactive
same,Potency,[6],60.8 µM (active)
O=C1CCC(C2CCCCC2)CC1,Potency,[1],27.5 µM (active)
same,Potency,[2],inactive
same,outcome,[3],inactive
same,Potency,[4],inactive
same,outcome,[9],inactive
same,Potency,[5],inactive
same,Potency,[6],inactive
CC(=O)N(CC(O)CN(C(C)=O)c1c(I)c(C(=O)NCC(O)CO)c(I)c(C(=O)NCC(O)CO)c1I)c1c(I)c(C(=O)NCC(O)CO)c(I)c(C(=O)NCC(O)CO)c1I (stereo not given),Potency,[1],inactive
same,Potency,[2],inactive
same,Potency,[7],inactive
same,outcome,[8],inactive
same,Potency,[4],inactive
same,outcome,[9],inactive
same,Potency,[5],inactive
same,Potency,[6],inactive
CC(C)=CCC[C@](C)(O)[C@@H]1CC=C(C)CC1,Potency,[2],inactive
same,outcome,[3],inactive
same,Potency,[4],inactive
same,outcome,[9],inactive
same,Potency,[5],inactive
CC/C=C\CCOC(=O)CCCCC,Potency,[2],inactive
same,outcome,[3],inactive
same,Potency,[7],inactive
same,Potency,[4],inactive
same,outcome,[9],inactive
same,Potency,[5],inactive
same,Potency,[6],inactive
c1ccc(CN(CC2=NCCN2)c2ccccc2)cc1,Potency,[1],inactive
same,Potency,[2],inactive
same,outcome,[8],inactive
same,Potency,[4],inactive
same,Potency,[5],inactive
same,Potency,[6],inactive
Clc1cccc(-c2cc(Cl)cc(Cl)c2)c1,Potency,[1],inactive
same,Potency,[2],inactive
same,Potency,[4],inactive
same,outcome,[9],inactive
same,Potency,[5],inactive
same,Potency,[6],inactive
Cc1ccc([N+](=O)[O-])c(N)c1,Potency,[1],inactive
same,outcome,[3],inactive
same,Potency,[4],inactive
same,outcome,[9],inactive
CCCN(CCC)C(=O)C(CCC(=O)O)NC(=O)c1ccccc1 (stereo not given),Potency,[1],inactive
same,Potency,[2],inactive
same,outcome,[8],inactive
same,Potency,[4],inactive
same,outcome,[9],inactive
same,Potency,[5],inactive
same,Potency,[6],inactive
CCOc1ccccc1N,Potency,[1],inactive
same,Potency,[2],inactive
same,Potency,[7],30.4 µM (active)
same,Potency,[4],inactive
same,Potency,[5],inactive
CCOC(=O)C1CC(=O)C(=C(O)C2CC2)C(=O)C1 (stereo not given),Potency,[1],inactive
same,Potency,[2],inactive
same,Potency,[7],inactive
same,Potency,[4],inactive
same,outcome,[9],inactive
same,Potency,[5],inactive
same,Potency,[6],inactive
CCCS(=O)c1ccc2nc(NC(=O)OC)[nH]c2c1 (stereo not given),Potency,[1],inactive
same,outcome,[3],inactive
same,Potency,[10],inactive
same,Potency,[4],5.96 µM (active)
same,outcome,[9],inactive
same,Potency,[5],inactive
same,Potency,[6],inactive
